Measurements: PubChem BioAssay AID1631 (National Center for Advancing Translational Sciences (NCATS), 2009)
The whole screen tested about 260,000 compounds, of which about 890 (0.34%) were called active. Another 1% or so got no clear call; they are omitted. What follows is part of a selection rich in actives, with near analogues and random picks from the rest. A number with no mark means an inactive call. The call rests on the fitted dose curve; in most records, active means well fitted activation curve with a large enough effect; inconclusive means small, poorly fitted or top-dose-only effect; inactive means no such curve, though single readings can be large or run the other way.

These molecules were tested against Pyruvate kinase PKM (Homo sapiens) (UniProt P14618) (assay: qHTS Assay for Activators of Human Muscle isoform 2 Pyruvate Kinase). Conditions: purified PKM2, Kinase-Glo ATP luminescence; Potency: activation; series mostly up to 57.5 µM; activation: at the top concentration.
Excerpt: NIH Chemical Genomics Center [NCGC] Matthew G. Vander Heiden, M.D., Ph.D. [Harvard Medical School, 77 Avenue Louis Pasteur, Boston, MA 02115] MLPCN Grant: 1 R03 MH085679-01 NCGC Assay Overview: Human pyruvate kinase muscle 2 (hPK-M2) enzyme was supplied as a highly purified (>95% pure) preparation from Harvard Medical School and assayed for its ability to generate ATP from ADP using phosphoenolpyruvate (PEP) as a substrate. ATP generation was detected in a coupled reaction by luciferase-mediated luminescence, an ATP-dependent process. […] The enzyme was assayed at an intermediate level of activity to screen for both inhibitors and activators.
NCGC Assay Protocol Summary: Three uL of substrate mix (at r.t.) in assay buffer (50 mM Imidazole pH7.2, 50 mM KCl, 7 mM MgCl2, 0.01% Tween 20, 0.05% BSA) was dispensed into white solid bottom 1,536 well microtiter plates so that the final concentrations of substrates in the assay were 0.1 mM ADP and 0.5 mM PEP. 23 nL of compound were delivered by a pin tool and 1 uL of enzyme mix in assay buffer (4 degree Celsius) was added. Plates were incubated at room temperature for 1 hour. Two uL of detection mix (Kinase-Glo, Promega; at 4 degree Celsius protected from light) was added and luminescence read by a ViewLux (Perkin Elmer) at 5 second exposure/plate. Data were normalized to the uninhibited and AC100 inhibition (no enzyme). To monitor activation, the first column contained a titration of the activator, NCGC00031955-01 (16-point 1:2 dilutions in duplicate starting at 57 uM) and the first 16 rows of column 4 contained 57 uM of NCGC00031955-01.
Further: nearly all actives have a fitted effect of over 55% in size.
On the % scale 0 is the no-effect control and ±100 the full control effect; potency means the concentration at half of the fitted maximal effect.

Sequence of Pyruvate kinase PKM (Homo sapiens) (P14618 whole entry, looked up, canonical isoform): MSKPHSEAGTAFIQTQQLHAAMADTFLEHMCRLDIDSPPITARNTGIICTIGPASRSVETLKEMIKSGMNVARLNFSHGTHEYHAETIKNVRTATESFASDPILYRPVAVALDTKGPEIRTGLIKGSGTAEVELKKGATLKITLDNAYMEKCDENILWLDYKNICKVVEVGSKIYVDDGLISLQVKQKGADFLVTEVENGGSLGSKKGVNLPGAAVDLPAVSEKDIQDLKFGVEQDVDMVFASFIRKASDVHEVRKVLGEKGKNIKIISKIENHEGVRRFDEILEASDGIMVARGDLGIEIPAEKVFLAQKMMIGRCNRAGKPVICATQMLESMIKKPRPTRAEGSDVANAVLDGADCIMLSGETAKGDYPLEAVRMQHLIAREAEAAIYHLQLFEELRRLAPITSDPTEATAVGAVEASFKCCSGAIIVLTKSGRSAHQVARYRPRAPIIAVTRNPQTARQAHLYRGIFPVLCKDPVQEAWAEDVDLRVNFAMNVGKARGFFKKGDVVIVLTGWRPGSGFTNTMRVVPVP

Compound	activation	Potency
Cc1cccc(CSc2nc3c(c(=O)n2C)SCC3)c1	–	15.8 µM (active)
CN(C(=O)CSc1nncc2ccccc12)C1CCCCC1	-6.26%	–
NC(=S)c1ccc(C(N)=S)o1	–	15.8 µM (active)
Cc1cc(C)n(C(=O)c2ccc(S(=O)(=O)N3CCCC3)cc2)n1	0.764%	–
O=C(NC(=S)NC1CCCCC1)c1ccc(Cl)cc1	0.722%	–
O=C(CNc1cccc(S(=O)(=O)N2CCCCC2)c1)Nc1ccccc1F	-1.95%	–
COc1ccccc1-c1nnc(SCC(=O)Nc2ccccc2)o1	10.7%	–
O=c1cc(Cn2nnc(-c3ccc(Cl)cc3)n2)nc2sccn12	–	14.1 µM (active)
O=C(NCc1cccs1)C1CCN(S(=O)(=O)c2ccc3c(c2)OCCO3)CC1	–	3.98 µM (active)
CCOC(=O)c1ccc(NC(=O)Cc2cccs2)cc1	-1.74%	–
CN(NS(=O)(=O)c1cccs1)c1ncc(C(F)(F)F)cc1Cl	-6.67%	–
CC(C)c1ccc(NC2CCCN(C(=O)c3ccncc3)C2)cc1 (centres undefined)	4.09%	–
CC(CN1CCOCC1)OC(=O)c1ccc(C(C)(C)C)cc1 (centres undefined)	7.62%	–
CCOC(=O)C1(CCOc2ccccc2)CCN(Cc2ccc(C#CCCO)cc2)CC1	0.498%	–
COc1cccc(NC(=O)CSc2nnc(Cc3ccc(OC)c(OC)c3)o2)c1	–	14.1 µM (active)
O=C(Nc1ccc(C(=O)N2CCCCC2)cc1)c1cccc([N+](=O)[O-])c1	-5.33%	–
COc1ccc(OCc2cc(C(=O)N3CCCC3)no2)c2ccccc12	-0.176%	–
CCCCC(C(=O)NC(C)(C)C)N(Cc1ccccc1)C(=O)c1snc(C(N)=O)c1N (centres undefined)	-16.3%	–
COc1cc(/C=N\Nc2nc(-c3cccs3)c(NC(C)=O)s2)ccc1O	–	11.2 µM (active)
O=C(NCc1ccco1)c1cccn2c(=O)c3c4c(sc3nc12)CCCC4	–	25.1 µM (active)
CCCn1c(CCNc2nc(-c3ccc(OC)cc3)cs2)nc2ccccc21	-1.57%	–
CCOc1ccccc1NC(=S)N1CCN(c2cccc(C)c2C)CC1	-8.49% [at 11.5 µM, 0% is enzyme alone, no compound]	–
CCC(C)c1ccc(NC(=S)N2CCCC2)cc1 (centres undefined)	-6.17%	–
COc1ccc(NC(=O)CSc2nc3ccccc3c(=O)n2C)cc1	1.41%	–
CCOc1cc(/C=N/Nc2cc(C)nc3ccc(C)cc23)ccc1O	2.65%	–

Compound	activation	Potency
C=CCNC(=S)/N=c1/ccccn1Cc1ccccc1	-5.18%	–
Cc1ccc(C(=O)c2coc3ccc(O)c(CN(C)C)c23)cc1	2.77%	–
COC(=O)c1[nH]c2ccccc2c1NC(=O)CN1CCCc2ccccc21	–	28.2 µM (active)
CCn1c(=O)c(=O)n(CC)c2cc(S(=O)(=O)N3CCc4ccccc43)ccc21	9.29%	–
CC(=O)N1CCc2c(sc(NC(=O)CCS(=O)(=O)c3ccccc3)c2C#N)C1	-1.62%	–
Cc1ccc(C)c(OCc2cc(C(=O)N3CCN(c4cnccn4)CC3)no2)c1	-0.313%	–
O=C(NC(=S)Nc1ccc(Cl)cc1Cl)C1CC1	0.937%	–
Cc1cc(C)cc(OCc2nnc(SCC(=O)Nc3ccccc3)o2)c1	-6.56%	–
COc1ccccc1CN(C)C(=O)c1cc2ccccc2o1	-9.51%	–
CC1(C(=O)NCCc2c[nH]c3ccccc23)C=CC2(CCCCC2)N1C(=O)c1ccccc1 (centres undefined)	-0.336%	–
CCc1ccccc1OCC(=O)Nc1ccc2c(c1)OCCO2	8.35%	–
CC1CCN(C(=S)NC(=O)c2ccccc2Br)CC1	-7.18%	–
CCN(CC)CCn1c(N)c(S(=O)(=O)c2ccccc2)c2nc3ccccc3nc21	13%	–
CC(=O)c1ccc(N2CCN(C(=O)c3ccc4nc[nH]c4c3)CC2)cc1	-5.96%	–
COCc1cc(=O)n2[nH]c(C)c(-c3ccccc3)c2n1	-8.06% [at 11.5 µM, 0% is enzyme alone, no compound]	–
FC(F)(F)c1cccc(Nc2ncnc3ccccc23)c1	2.31%	–
O=C(NCc1ccccn1)c1c(O)c2c([nH]c1=O)CCCC2	–	3.16 µM (active)
CN(C)N=Nc1ccc2nc[nH]c2c1	–	10 µM (active)
O=C(NCc1ccc2c(c1)OCO2)C1CCCN(S(=O)(=O)c2cccs2)C1 (centres undefined)	-1.93%	–
Brc1c(CSc2nncc3ccccc23)nc2ccccn12	–	4.47 µM (active)
O=C(N/N=C\c1cc2c(cc1Cl)OCO2)c1ccc(Br)s1	-0.0507%	–
COc1cc(/C=C/C(=O)N2CCc3ccccc3C2)cc(OC)c1OC	0%	–
Cc1cc(S(=O)(=O)NCc2ccccn2)c(Cl)cc1Cl	-2.1% [at 11.5 µM, 0% is enzyme alone, no compound]	–
CCCc1cc(C(=O)N2CCCC(CO)(CCCc3ccccc3)C2)n(C)n1 (centres undefined)	0.0637%	–
COC(=O)c1ccc(COc2ccc(/C=C/C(=O)c3ccc(OC)c(CSCC(=O)O)c3)cc2OC)cc1	2.32%	–

Compound	activation	Potency
CC/C(O)=N\S(=O)(=O)c1ccc(N=NN(C)C)cc1	8.76%	–
COc1ccc(CNS(=O)(=O)c2cc(-c3cc(C)no3)ccc2C(C)C)cc1	2.22% [at 0.46 µM, 0% is enzyme alone, no compound]	–
O=C(Nc1ncc([N+](=O)[O-])s1)C1COc2ccccc2O1 (centres undefined)	-15.3%	–
Cc1ccc(S(=O)(=O)N2CCN(C)CC2)cc1	-0.548%	–
O=C(c1ccccc1)N1CCN(C(=O)c2cc3nc(-c4ccccc4)cc(C(F)(F)F)n3n2)CC1	0.418%	–
COc1ccc(C(=O)NCC(=O)N/N=C/c2cccnc2)cc1	0.538% [at 0.46 µM, 0% is enzyme alone, no compound]	–
COc1ccc(-n2nc(C(=O)NCC(=O)N3CCN(c4ccccc4OC)CC3)c3ccccc3c2=O)c(OC)c1	-0.0302%	–
Cc1ccc(CN2CCN(Cc3cn(C)nc3-c3ccccc3)CC2CCO)o1 (centres undefined)	0.985%	–
Cc1nc(SCC(=O)N2CCc3ccccc3C2)c2c(C)c(C)sc2n1	0.304%	–
Nc1nnc(SCn2nnc3ccccc3c2=O)s1	1.7%	–
CC[C@]1(c2ccccc2OC)C(=O)N(C(=O)OC)N1C(=O)OC	3.59%	–
O=C(N/N=C/c1cccc(OCc2ccccc2)c1)c1ccc(Br)o1	0.996%	–
NS(=O)(=O)c1cccc(NC(=O)CN2CCCc3ccccc32)c1	0.49%	–
CCC1CCCCN1C(=S)Nc1ccc(S(=O)(=O)Nc2ncccn2)cc1 (centres undefined)	-19.6%	–
Clc1cccc(Cl)c1OCCOCCNCc1ccccc1	-2.65%	–
CCC(=O)Nc1nc(C)c(C(=O)Nc2cccc(Cl)c2)s1	1.43%	–
N=c1oc2ccccc2cc1C(=O)NCc1ccccc1	-2.59%	–
CCOc1ccccc1NC(=S)NC(=O)CCc1ccccc1	4.02%	–
CSc1ccc(S(=O)(=O)N2CCC(C(=O)NCCc3ccccc3)CC2)cc1	0.33%	–
COc1ccc(CCn2c(=N)c(C(=O)NCc3ccco3)cc3c(=O)n4cccc(C)c4nc32)cc1	4.82%	–
Cc1ccc(-n2ncc3c2CC(C)(C)CC3NC(=O)Cc2c(C)noc2C)cc1 (centres undefined)	1.76%	–
O=C(NCc1ccc(Cl)cc1)C1CCN(S(=O)(=O)c2cccs2)CC1	19.6%	–
S=C(Nc1ccc(Br)cc1)NC1CCN(Cc2ccccc2)CC1	-1.18%	–
COC(=O)CN1C(=O)[C@H]2[C@@H](C3CC3)N3C(=O)CN(Cc4ccc(-c5ccccc5)cc4)C(=O)[C@@]3(Cc3ccccc3)[C@H]2C1=O	2.01%	–
CSc1nc2ccc(S(=O)(=O)N3CCc4ccccc43)cc2s1	–	2.24 µM (active)

Compound	activation	Potency
CCn1c(SCc2ccccc2)nc2c(c1=O)SCC2	6.86%	–
COc1ccc(CN2CCCC(N3CCc4ccccc4C3)C2)c(O)c1 (centres undefined)	4.2%	–
CCc1nnc(NC(=O)c2c(O)c3c([nH]c2=O)CCCC3)s1	-16.4%	–
CCSc1nsc(NC(=O)Nc2ccccc2OC)n1	0.348%	–
O=C(CC1C(=O)NCCN1C(=O)c1ccc([N+](=O)[O-])cc1)Nc1cccc(Cl)c1 (centres undefined)	4.48%	–
C=CCn1c(SCC(=O)NCC2CCCO2)nc2sc(C)c(C)c2c1=O (centres undefined)	1.8%	–
COc1ccc(C2CC(c3ccccc3)=NN2C(=O)c2ccc(Cl)c([N+](=O)[O-])c2)cc1 (centres undefined)	-2.93%	–
CCOc1ccccc1N1C(=O)CC(Sc2nccc(C)n2)C1=O (centres undefined)	4.68%	–
Cc1nc(SCC(=O)N2CC(=O)Nc3ccccc32)c2c(C)c(C)sc2n1	–	12.6 µM (active)
COCCNc1cc(-c2ccccc2)nc2cc(-c3cccc(F)c3)nn12	3.4%	–
CCC(C)c1ccccc1NC(=O)CN(C)CC(=O)Nc1ccccc1SC (centres undefined)	1.98%	–
C/C(=N\N(C)C)c1ccc(OCCOc2ccc([N+](=O)[O-])cc2)cc1	0.783%	–
CCCn1c(C2CCCN2c2nc(-c3ccc(C)cc3)cs2)nc2cc(Cl)c(N3CCCCC3)cc21 (centres undefined)	1.71%	–
CN(C(=O)CC1C(=O)NCCN1Cc1ccc(F)cc1Cl)C1CCCCC1 (centres undefined)	5.71%	–
CCOC(=O)C1(CCOc2ccccc2)CCN(Cc2cc(OC)cc(OC)c2)CC1	0.213%	–
Cc1cccc(N2CCN(C(=O)c3cccc(N4C(=O)C5C6C=CC(C6)C5C4=O)c3)CC2)c1C (centres undefined)	4.01%	–
COc1ccc(CCNS(=O)(=O)c2cc3c(cc2C)NC(=O)CO3)cc1OC	-0.455%	–
O=S(=O)(NC1CCCCC1N1CCN(c2ccccc2F)CC1)c1ccccc1 (centres undefined)	5.02%	–
O=C(Nc1cccc(-n2cnnn2)c1)c1cccnc1	-9.49%	–
COc1ccc(-c2oc3ncnc(NCCCO)c3c2-c2ccc(OC)cc2)cc1	1.83%	–
Cc1cccc(NC(=S)NCCc2ccc(Cl)cc2)c1C	0.631%	–
O=C(CCCC(=O)N1CCN(c2cccc(Cl)c2)CC1)c1ccccc1	1.12%	–
O=[N+]([O-])c1ccc2c(c1)Nc1nc3ccccc3nc1N2	-7.96%	–
O=C(NCc1cccs1)C1CCN(S(=O)(=O)c2ccc(Cl)cc2)CC1	–	14.1 µM (active)
